Laboratory results reported in the supplement of paper PMC10849652.
The full data set covers some 8,800 targets. This sample favours those with a hit. About 0.5% of all pairs of compound and target were hits.

Key:
Assay in all cases: log2 fold change, soluble protein after heating vs DMSO (PISA); higher = thermal stabilisation; K562 lysate, 10 uM; active = over 0.2 and 3.5 SD of the protein, either way, in both replicates (recomputed)
[1] = compound: C#Cc1cccc(Nc2ncnc3cc(OCCOC)c(OCCOC)cc23)c1 [erlotinib]
How it was run: (§1)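 Log-two fold change in thermal stability relative to solvent controls is reported from duplicates. For each sample, crude K562 extract from dounce-homogenised pellets in PBS pH 7.4 with 1 mM MgCl2, at 1 mg/mL protein, was treated with 10 μM compound for 30 min. Aliquots heated for 3 min across 48°C-58°C were pooled, brought to 0.5% NP-40 at 4°C and cleared at 21,000xg for 90 min. The supernatant was quantified by TMTpro 16plex LC-MS/MS with channel sums equalised.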

[2] = compound: C/C(=N\NC(=O)C1=CC(=CC=C1)S(=O)(=O)N2CCOCC2)/C3=C(C=CC(=C3)Cl)O
How it was run: as §1

[3] = compound: C1=CC(=CC=C1C2=NC3=C(N2)C=C(C=C3)C(=O)N)OC4=CC=C(C=C4)Cl
How it was run: as §1

[4] = compound: C1=CC2=C(C=CC(=C2)/C=C\3/C(=O)NC(=NCC4=CC=CS4)S3)N=C1
How it was run: as §1

[5] = compound: C1=CC2=NC=CN=C2C=C1/C=C/3\C(=O)NC(=O)S3
How it was run: as §1

[6] = compound: C1=CC=C(C=C1)C2=NC(=C(N2)C3=CC=NC=C3)C4=CC(=C(C=C4)Cl)O
How it was run: as §1

[7] = compound: C1=CC=C2C(=C1)C3=NNC4=CC=CC(=C43)C2=O
How it was run: as §1

[8] = compound: C1CCN(C1)C(=O)NC2=CC=CC(=C2)NC3=NC=C(C(=N3)NCCC4=CN=CN4)Br
How it was run: as §1

[9] = compound: C1CN(CCC1(CC2=CC=C(C=C2)Cl)N)C3=NC=NC4=C3C=CN4
How it was run: as §1

[10] = compound: C1COCCN1CCN2C3=CC=CC=C3N=C2NC(=O)C4=CC(=CC=C4)[N+](=O)[O-] [IRAK-1-4 Inhibitor I]
How it was run: as §1

Measured: log2 fold change

OGFR (UniProt Q9NZT2)
UniProt Q9NZT2, sequence (Q9NZT2 whole entry, looked up): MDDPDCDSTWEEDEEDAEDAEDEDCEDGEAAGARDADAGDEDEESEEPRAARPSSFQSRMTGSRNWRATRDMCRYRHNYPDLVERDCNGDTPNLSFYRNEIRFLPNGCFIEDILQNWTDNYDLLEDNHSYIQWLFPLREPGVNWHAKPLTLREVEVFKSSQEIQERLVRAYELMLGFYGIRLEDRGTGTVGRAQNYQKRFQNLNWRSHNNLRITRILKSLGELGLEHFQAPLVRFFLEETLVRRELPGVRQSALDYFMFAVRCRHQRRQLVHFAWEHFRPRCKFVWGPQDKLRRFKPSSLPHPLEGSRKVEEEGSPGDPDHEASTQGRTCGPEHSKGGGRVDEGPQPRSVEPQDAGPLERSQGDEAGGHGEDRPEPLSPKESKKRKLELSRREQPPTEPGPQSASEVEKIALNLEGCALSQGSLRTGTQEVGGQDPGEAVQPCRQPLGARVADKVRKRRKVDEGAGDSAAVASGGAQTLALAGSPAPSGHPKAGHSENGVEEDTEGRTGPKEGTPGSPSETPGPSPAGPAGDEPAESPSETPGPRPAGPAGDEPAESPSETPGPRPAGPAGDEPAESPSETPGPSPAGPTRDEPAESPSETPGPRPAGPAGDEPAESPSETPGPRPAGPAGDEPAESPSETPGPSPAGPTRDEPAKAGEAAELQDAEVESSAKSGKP
inactive: [1] 0.023 | [2] 0.023 | [3] 0.018 | [4] -0.015 | [5] -0.012 | [6] -0.011 | [7] -0.027 | [8] -0.01 | [9] 0.038 | [10] -0.012

NIT2 (UniProt Q9NQR4)
UniProt Q9NQR4, sequence (Q9NQR4 whole entry, looked up): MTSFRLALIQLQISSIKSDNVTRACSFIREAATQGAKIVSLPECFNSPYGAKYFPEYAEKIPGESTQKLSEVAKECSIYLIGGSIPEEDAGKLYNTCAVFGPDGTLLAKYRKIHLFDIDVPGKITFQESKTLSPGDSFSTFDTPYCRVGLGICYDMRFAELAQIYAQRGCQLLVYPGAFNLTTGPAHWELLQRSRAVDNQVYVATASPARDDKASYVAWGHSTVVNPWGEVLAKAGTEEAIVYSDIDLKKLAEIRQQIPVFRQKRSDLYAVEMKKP
inactive: [1] -0.048 | [2] 0.001 | [3] 0.014 | [4] 0.009 | [5] 0.007 | [6] -0.03 | [7] 0.032 | [8] -0.006 | [9] 0.015 | [10] 0.067

MRPL58 (UniProt Q14197)
inactive: [1] 0.025 | [2] -0.005 | [3] 0.054 | [4] -0.003 | [5] 0.01 | [6] -0.002 | [7] -0.025 | [8] -0.078 | [9] 0.043 | [10] -0.012

NUP133 (UniProt Q8WUM0)
inactive: [1] 0.01 | [2] -0.016 | [3] 0.006 | [4] 0.019 | [5] -0.018 | [6] 0.017 | [7] -0.023 | [8] -0.04 | [9] 0.015 | [10] 0.026

NEBL isoform 2 (UniProt O76041)
UniProt O76041, sequence (O76041 whole entry, looked up): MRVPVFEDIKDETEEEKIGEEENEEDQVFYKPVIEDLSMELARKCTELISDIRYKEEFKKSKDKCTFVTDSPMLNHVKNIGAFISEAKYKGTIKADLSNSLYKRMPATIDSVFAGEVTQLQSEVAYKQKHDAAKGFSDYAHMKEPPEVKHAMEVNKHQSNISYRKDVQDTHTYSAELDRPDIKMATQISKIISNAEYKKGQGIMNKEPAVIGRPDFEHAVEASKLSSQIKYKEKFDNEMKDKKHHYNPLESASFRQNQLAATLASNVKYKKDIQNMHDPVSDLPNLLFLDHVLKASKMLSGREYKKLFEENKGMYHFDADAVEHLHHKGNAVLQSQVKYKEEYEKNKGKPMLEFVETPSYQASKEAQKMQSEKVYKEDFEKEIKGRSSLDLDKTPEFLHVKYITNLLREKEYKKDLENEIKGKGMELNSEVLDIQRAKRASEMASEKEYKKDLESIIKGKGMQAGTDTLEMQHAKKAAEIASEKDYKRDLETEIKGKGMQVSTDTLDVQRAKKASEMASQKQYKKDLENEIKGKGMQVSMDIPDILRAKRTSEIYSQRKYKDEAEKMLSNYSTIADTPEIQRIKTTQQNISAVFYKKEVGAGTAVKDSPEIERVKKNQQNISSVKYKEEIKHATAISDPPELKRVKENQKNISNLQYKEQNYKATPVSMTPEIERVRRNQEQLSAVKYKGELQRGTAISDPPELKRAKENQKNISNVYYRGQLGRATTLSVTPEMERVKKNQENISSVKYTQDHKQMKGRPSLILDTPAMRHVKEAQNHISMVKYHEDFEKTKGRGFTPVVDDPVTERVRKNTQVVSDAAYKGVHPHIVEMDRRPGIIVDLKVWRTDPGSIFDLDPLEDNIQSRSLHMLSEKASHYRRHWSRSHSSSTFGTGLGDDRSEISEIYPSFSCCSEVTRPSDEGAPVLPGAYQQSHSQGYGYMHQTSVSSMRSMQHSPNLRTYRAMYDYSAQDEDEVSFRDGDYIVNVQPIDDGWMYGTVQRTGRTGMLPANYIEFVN
inactive: [1] 0 | [2] 0.081 | [3] 0.045 | [4] 0.012 | [5] 0.016 | [6] 0.015 | [7] 0.003 | [8] -0.007 | [9] -0.006 | [10] -0.005

PAIP2 (UniProt Q9BPZ3)
UniProt Q9BPZ3, sequence (Q9BPZ3 whole entry, looked up): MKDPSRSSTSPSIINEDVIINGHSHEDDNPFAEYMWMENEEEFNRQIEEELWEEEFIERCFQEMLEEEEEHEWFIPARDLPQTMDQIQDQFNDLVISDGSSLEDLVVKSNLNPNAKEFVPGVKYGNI
inactive: [1] 0.044 | [2] 0.041 | [3] -0.016 | [4] -0.01 | [5] 0.004 | [6] -0.054 | [7] -0.053 | [8] -0.044 | [9] 0.022 | [10] 0.017

NNMT (UniProt P40261)
UniProt P40261, sequence (P40261 whole entry, looked up): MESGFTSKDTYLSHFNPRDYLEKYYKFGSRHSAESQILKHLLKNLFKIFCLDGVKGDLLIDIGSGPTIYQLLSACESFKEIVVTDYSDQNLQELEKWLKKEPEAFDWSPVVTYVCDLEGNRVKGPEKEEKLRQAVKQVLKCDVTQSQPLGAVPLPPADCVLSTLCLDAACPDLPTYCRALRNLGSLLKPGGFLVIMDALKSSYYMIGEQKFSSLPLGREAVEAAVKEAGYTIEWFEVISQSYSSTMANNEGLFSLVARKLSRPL
inactive: [1] -0.015 | [2] 0.003 | [3] 0.045 | [4] -0.001 | [5] -0.003 | [6] 0.032 | [7] -0.019 | [8] -0.002 | [9] -0.006 | [10] -0.024

MTOR (UniProt P42345)
inactive: [1] 0.02 | [2] 0.031 | [3] -0.058 | [4] -0.022 | [5] 0.038 | [6] 0.025 | [7] -0.018 | [8] -0.012 | [9] 0.003 | [10] 0.006

NUP98 (UniProt P52948)
UniProt P52948, sequence (P52948 whole entry, looked up): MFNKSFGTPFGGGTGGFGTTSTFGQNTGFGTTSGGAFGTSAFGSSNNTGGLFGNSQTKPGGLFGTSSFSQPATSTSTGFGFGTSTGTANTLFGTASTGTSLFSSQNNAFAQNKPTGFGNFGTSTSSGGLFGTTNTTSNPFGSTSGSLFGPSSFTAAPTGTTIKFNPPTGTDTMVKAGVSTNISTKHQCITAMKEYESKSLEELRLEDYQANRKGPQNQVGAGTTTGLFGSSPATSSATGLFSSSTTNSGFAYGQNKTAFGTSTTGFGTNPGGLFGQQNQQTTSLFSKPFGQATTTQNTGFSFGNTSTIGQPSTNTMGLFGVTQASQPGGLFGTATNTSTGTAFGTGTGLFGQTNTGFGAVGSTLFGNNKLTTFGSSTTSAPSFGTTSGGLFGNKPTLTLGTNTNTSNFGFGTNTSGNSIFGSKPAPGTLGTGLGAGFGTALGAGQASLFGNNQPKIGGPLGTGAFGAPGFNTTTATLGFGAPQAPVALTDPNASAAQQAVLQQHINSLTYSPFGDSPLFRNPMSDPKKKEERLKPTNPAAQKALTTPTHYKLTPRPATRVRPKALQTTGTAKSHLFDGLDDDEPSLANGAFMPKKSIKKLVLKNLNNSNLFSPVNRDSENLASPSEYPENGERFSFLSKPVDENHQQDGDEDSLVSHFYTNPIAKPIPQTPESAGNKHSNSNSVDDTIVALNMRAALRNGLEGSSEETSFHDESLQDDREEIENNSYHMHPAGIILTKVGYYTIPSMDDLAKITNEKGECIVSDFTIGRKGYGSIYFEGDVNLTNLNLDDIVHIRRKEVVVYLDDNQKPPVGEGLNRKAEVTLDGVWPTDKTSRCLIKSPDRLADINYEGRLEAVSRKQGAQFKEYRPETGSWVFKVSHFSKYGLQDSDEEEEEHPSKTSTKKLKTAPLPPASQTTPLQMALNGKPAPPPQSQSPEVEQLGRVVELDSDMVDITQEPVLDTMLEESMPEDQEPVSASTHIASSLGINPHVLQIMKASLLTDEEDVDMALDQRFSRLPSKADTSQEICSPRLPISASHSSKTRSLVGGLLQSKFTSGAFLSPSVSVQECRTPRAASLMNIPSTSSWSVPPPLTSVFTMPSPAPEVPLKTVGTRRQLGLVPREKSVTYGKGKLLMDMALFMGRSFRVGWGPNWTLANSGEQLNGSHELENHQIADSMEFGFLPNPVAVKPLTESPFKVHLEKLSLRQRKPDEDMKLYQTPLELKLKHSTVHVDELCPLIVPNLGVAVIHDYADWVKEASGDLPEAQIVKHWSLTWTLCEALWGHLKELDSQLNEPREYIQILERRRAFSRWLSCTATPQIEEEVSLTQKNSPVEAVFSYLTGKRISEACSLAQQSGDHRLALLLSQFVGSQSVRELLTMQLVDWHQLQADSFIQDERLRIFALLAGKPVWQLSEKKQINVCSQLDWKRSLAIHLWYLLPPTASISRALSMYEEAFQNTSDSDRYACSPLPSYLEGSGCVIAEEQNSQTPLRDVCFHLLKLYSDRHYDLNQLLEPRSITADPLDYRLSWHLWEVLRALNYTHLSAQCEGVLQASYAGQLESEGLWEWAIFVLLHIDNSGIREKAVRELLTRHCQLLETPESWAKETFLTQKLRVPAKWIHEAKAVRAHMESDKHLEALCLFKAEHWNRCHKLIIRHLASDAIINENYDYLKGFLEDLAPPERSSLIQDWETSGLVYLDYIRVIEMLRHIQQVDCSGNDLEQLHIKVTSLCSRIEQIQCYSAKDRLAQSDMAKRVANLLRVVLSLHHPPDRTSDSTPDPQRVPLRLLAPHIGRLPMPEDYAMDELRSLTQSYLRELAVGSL
inactive: [1] -0.018 | [2] 0.017 | [3] 0.023 | [4] -0.026 | [5] 0.005 | [6] -0.079 | [7] -0.004 | [8] 0.015 | [9] 0.021 | [10] 0.002

NSUN7 (UniProt Q8NE18)
inactive: [1] -0.037 | [2] -0.271 | [3] 0.019 | [4] -0.095 | [5] 0.198 | [6] -0.031 | [7] -0.087 | [8] -0.026 | [9] -0.042 | [10] 0.068

NOSTRIN (UniProt Q8IVI9)
UniProt Q8IVI9, sequence (Q8IVI9 whole entry, looked up): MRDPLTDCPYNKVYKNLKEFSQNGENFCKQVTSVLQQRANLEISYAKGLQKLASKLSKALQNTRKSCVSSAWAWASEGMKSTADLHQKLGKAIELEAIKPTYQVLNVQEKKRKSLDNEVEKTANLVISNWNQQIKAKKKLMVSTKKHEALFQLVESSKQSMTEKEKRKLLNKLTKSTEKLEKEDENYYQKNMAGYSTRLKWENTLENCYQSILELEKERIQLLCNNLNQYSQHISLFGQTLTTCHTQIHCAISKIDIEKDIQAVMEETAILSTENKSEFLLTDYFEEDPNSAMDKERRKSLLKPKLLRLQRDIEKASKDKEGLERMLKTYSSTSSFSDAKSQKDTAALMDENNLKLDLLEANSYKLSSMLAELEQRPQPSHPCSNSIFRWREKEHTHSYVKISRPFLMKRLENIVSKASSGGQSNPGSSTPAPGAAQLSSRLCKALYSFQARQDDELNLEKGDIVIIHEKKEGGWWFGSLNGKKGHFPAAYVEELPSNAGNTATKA
inactive: [1] -0.031 | [2] 0.032 | [3] 0.132 | [4] 0.072 | [5] -0.008 | [6] -0.013 | [7] 0.07 | [8] -0.055 | [9] -0.065 | [10] 0.001

NEK7 (UniProt Q8TDX7)
UniProt Q8TDX7, sequence (Q8TDX7 whole entry, looked up): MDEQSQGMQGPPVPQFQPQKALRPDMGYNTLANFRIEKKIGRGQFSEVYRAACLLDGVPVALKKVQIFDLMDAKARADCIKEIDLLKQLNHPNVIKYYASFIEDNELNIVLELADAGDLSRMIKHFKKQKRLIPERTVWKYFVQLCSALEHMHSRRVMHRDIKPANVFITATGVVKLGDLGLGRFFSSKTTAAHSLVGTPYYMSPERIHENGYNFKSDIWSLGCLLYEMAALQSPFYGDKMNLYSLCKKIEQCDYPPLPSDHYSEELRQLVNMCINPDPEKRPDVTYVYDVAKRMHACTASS
inactive: [1] -0.004 | [2] 0.042 | [3] -0.083 | [4] 0 | [5] 0.01 | [6] 0.053 | [7] 0.103 | [8] 0.011 | [9] -0.005 | [10] 0.032

MRPL53 (UniProt Q96EL3)
inactive: [1] -0.036 | [2] -0.103 | [3] 0.042 | [4] 0.014 | [5] -0.004 | [6] -0.015 | [7] -0.049 | [8] -0.07 | [9] 0.096 | [10] 0.026

MT-CYB (UniProt P00156)
inactive: [1] 0.076 | [2] 0.141 | [3] 0.027 | [4] 0.024 | [5] 0.015 | [6] -0.229 | [7] 0.126 | [8] -0.105 | [9] 0.025 | [10] 0.028

OPA1 isoform 2 (UniProt O60313)
inactive: [1] 0.003 | [2] 0.03 | [3] -0.078 | [4] 0.024 | [5] 0.01 | [6] -0.022 | [7] -0.026 | [8] -0.015 | [9] 0.021 | [10] 0.003
